Laboratory results from PubChem BioAssay (EPA / NIEHS).
Calls of active or inactive are those of the source. How the source made its calls: active means hit-call score of the fitted dose curve at least 0.9, where 1 is the maximum; inactive means score below 0.9.

Each compound was assayed on ABC Transporter (ABCC3), ABCC3 (gene 8714) (assay: LTEA_HepaRG_ABCC3: Life Technologies and Expression Analysis (LTEA) Assay for ABC Transporter (ABCC3) using HepaRG (AID 2283462)). Conditions: mRNA level, 48 h; actives raise or lower the signal.
Description: LTEA_HepaRG is a cell based, multiplexed-readout assay that uses HepaRG, a human liver cell line, with measurements taken at 48 hours after chemical dosing on a 96-well plate.LTEA_HepaRG_ABCC3 is one of 102 assay component(s) measured in the LTEA HepaRG cell culture assay. It is a marker of NR mediated transport.Data from the assay component LTEA_HepaRG_ABCC3 was analyzed into 1 endpoint. This assay endpoint, LTEA_HepaRG_ABCC3, was analyzed with bidirectional fitting relative to DMSO as the negative control and baseline of activity. Using a type of inducible reporter, measures of mRNA induction for gain or loss-of-signal activity can be used to understand regulation of transcription factor activity. To generalize the intended target to other relatable targets, this assay endpoint is annotated to the transporter intended target family, where the subfamily is ABC transporter.
A total of 1060 chemcials from the ToxCast library were tested in eight-point concentration-response experiments. Cell culture and cytotoxicity assays were conducted at Thermo Fisher Scientific's Custom Services facility (Madison, WI). A single lot of human HepaRG cells (Thermo Fisher Scientific, Frederick, MD) was used for the cell culture experiments. 96-well format collagen type I coated plates of human HepaRG cells were prepared using established methods. Briefly, cryopreserved HepaRG cells were thawed, plated at a density of approximately 100,000 cells/well in HepaRG Thaw, Plate, and General Purpose media (HPRG770, Thermo Fisher Scientific), and incubated for 48 hours. 0.5% DMSO was selected as vehicle control to balance the requisite need of DMSO in HepaRG cultures to maintain differentiation (for example, baseline metabolism, proportions of hepatocytes vs. cholangiocytes), while enabling further hepatic receptor pathway activation (for example, PXR and CAR) in response to chemical exposure. 48 hours after plating, the culture medium was replaced with HepaRG Serum-Free Incudtion Media. Cells were exposed to each test chemical in duplicate and maintained in CO2 incubators for another 48 hours. Chemical plates were thawed to room temperature and 200x concentrations of treatment groups were prepared. 8-point conentration-reponse curves were made with the highest exposure at 100 uM, followed by half-log dilutions, all in 0.5% DMSO. Each test plate contained variouse controls, induction positive controls (1mM phenobarbital), cytotoxicity positive controls ([…] aflatoxin B1), vehicle controls (0.5% DMSO), and total lysis controls (0.5% DMSO). Cell morphology images were taken using an Essen IncuCyte FLR automated microscope, with six 96-well plates imaged in about 24 minutes. Images were captured and exported and JPEG files. Spent culture media was transfered to black-well plates for the LDH assay, and remaining media was sorted at -80 C for later use. Cells were treated with RLT buffer and frozen until shipped for gene expression analysis. Total RNA was isolated from the cell suspension in 75 uL of Buffer RLT (Qiagen, Germantown, MD 20874) by Quintiles/Expression Analysis (Durham, NC) using a custom isolation procedure. Total RNA from each plate well was transferred to a preamplification plate. Fluidigm's 96.96 Dynamic ArrayTM (Fluidigm, Amsterdam, the Netherlands) technology was used for gene expression analyses by quantitative reverse transcription polymerase chain reaction (qRT-PCR, performed by Quintiles/Expression Analysis, Durham, NC)89. Standard TaqManTM Assays (Applied Biosystems/ThermoFisher Scientific, Foster City, CA) were used to assess the expression of 93 genes selected based on their selectivity and sensitivity to important hepatic receptors known to be modulated by environmental chemicals; importance in human hepatocyte functionality; and hepatotoxicity. […]

SMILES | outcome | AC50
CCCCCCOCCO | inactive | 
Nc1ccccc1N |  | 71.9 µM (active)
O=C(OCCCCCOC(=O)c1ccccc1)c1ccccc1 |  | 12.7 µM (active)
FC(F)(F)C(F)(F)C(F)(F)C(F)(F)C(F)(F)C(F)(F)CCI | inactive | 
CCOC(=O)C(C)(C)Oc1ccc(Cl)cc1 | inactive | 
CN1CCN(Cc2cc(-c3ccc4[nH]c(=O)oc4c3)co2)[C@@H](c2ccc(F)cc2)C1 |  | 78 µM (active)
Cc1cccc([N+](=O)[O-])c1C | inactive | 
CCCCCCCCCCCCCCCCCC(=O)O | inactive | 
CCCCCCCCCCCCCCCC | inactive | 
CC(=O)OC/C=C(\C)CCC=C(C)C | inactive | 
CCOc1ccc2c(c1)C(C)=CC(C)(C)N2 | inactive | 
Cc1ccc(C)c(O)c1C | inactive | 
NS(=O)(=O)c1cc2c(cc1Cl)NCNS2(=O)=O | inactive | 
O=c1[nH]cc(F)c(=O)[nH]1 | inactive | 
Nc1ccc2c(c1)C(=O)c1ccccc1C2=O | inactive | 
Oc1ccc2ccccc2c1N=Nc1ccccc1 | inactive | 
C=CCc1ccc(O)c(OC)c1 | inactive | 
Cc1ccc(N(C)C)cc1 | inactive | 
Cc1cccc(C)c1O | inactive | 
OC[C@@H](O)[C@@H](O)[C@H](O)[C@H](O)CO | inactive | 

SMILES | outcome | AC50
CC=Cc1ccc(O)c(OC)c1 | inactive | 
CCCCC(CC)COC(=O)CC(C(=O)OCC(CC)CCCC)S(=O)(=O)O (stereo not given) | inactive | 
Nc1nc(N)c2nc(CNc3ccc(C(=O)N[C@@H](CCC(=O)O)C(=O)O)cc3)cnc2n1 | inactive | 
CNC(=O)[C@H]1O[C@@H](n2cnc3c(NCc4cc(Cl)ccc4OCc4cc(C)no4)ncnc32)[C@H](O)[C@@H]1N | inactive | 
Clc1cc(Cl)c(Cl)cc1Cl | inactive | 
CCCCCCCCCCCC(=O)OC | inactive | 
CCCc1cc(=O)[nH]c(=S)[nH]1 | inactive | 
Cc1ccc(C)c(C)c1 | inactive | 
Cc1c(C(=O)O)c(O)cc2c1C(=O)c1c(O)c([C@@H]3O[C@H](CO)[C@@H](O)[C@H](O)[C@H]3O)c(O)c(O)c1C2=O | inactive | 
O=C(O)CCCCC(=O)O | inactive | 
O=[N+]([O-])C(CO)(CO)CO | inactive | 
CC(C)c1ccc(C(=O)N=C(N)N)cc1S(C)(=O)=O | inactive | 
Oc1ccc2c(c1)OC[C@@H](N1CCC(O)(c3ccc(F)cc3)CC1)[C@H]2O | inactive | 
CC(=O)Oc1ccccc1C(=O)O | inactive | 
COC(=O)c1ccc(O)cc1 | inactive | 
CN[C@H]1CC[C@@H](c2ccc(Cl)c(Cl)c2)c2ccc(S(N)(=O)=O)cc21 |  | 12.6 µM (active)
CCNc1cccc(C)c1 | inactive | 
CCc1c(C(=O)NN2CCCCC2)nn(-c2ccc(Cl)cc2Cl)c1-c1ccc(Br)cc1 | inactive | 
CCCCCC(=O)O | inactive | 
CC(=O)C(C)=CC1C(C)=CCCC1(C)C (stereo not given) | inactive | 
